From PubChem BioAssay AID1347416 (National Center for Advancing Translational Sciences (NCATS), 2020)
Screen size: about 4,100 compounds; about 1,600 (39%) were called active. Inconclusive results (about 25%) are left out. The list shows a part of the results. A number with no mark means an inactive call. The call rests on the fitted dose curve; in most records, active means well fitted inhibition curve with a large enough effect; inconclusive means small, poorly fitted or top-dose-only effect; inactive means no such curve, though single readings can be large or run the other way.

test: qHTS Validation assay for Inhibitors of Plasmodium falciparum Dd2 growth in vitro; further: nearly all actives have a fitted effect of over 70% in size; details: P. falciparum Dd2 in RBCs, SYBR Green growth, 72 h; series mostly up to 28.7 µM; activity change, negative = inhibition: at the top concentration
Method in brief: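 P. falciparum Dd2-infected red blood cells (2.5% hematocrit, 0.3% parasitemia) grown 72 h at 37 °C under 5% O2 with compounds in a titration, 29 uM to 0.5 nM final. Growth read as SYBR Green-1 fluorescence after ~16 h lysis; artesunate 300 nM as positive control.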
On the % scale 0 is the no-effect control and ±100 the full control effect; potency means the concentration at half of the fitted maximal effect.

SMILES | activity change, negative = inhibition [%] | Potency
COc1ccccc1N1CCN(C[C@@H]2C=C(C)[C@H](Cc3nnc(-c4cncn4C)o3)C[C@H]2C(C)C)CC1 |  | 10.6 µM (active)
CCOC(=O)c1c(C)c(-c2ccccc2)n(CC(=O)NC2CCCCCC2)c1C | -7.27 | 
COc1cc(Cc2cc(N)nc(N)n2)cc(OC)c1OC | 46.1 | 
COc1cccc(/C=C/C(=O)Nc2ccc3nc(N4CCN(C)CC4)cc(C)c3c2)c1OC |  | 5.96 µM (active)
CC(C)c1ccccc1NC(=O)Cn1cccc1-c1nc(-c2ccccc2)no1 |  | 4.22 µM (active)
Cc1ccc2nc(C)cc(Nc3ccc([N+](=O)[O-])cc3)c2c1 |  | 6.68 µM (active)
CC(C)C[C@@H]1N[C@H](C(=O)NC(C)C)Cc2cn(Cc3ccncc3)c3cccc1c23 |  | 17.2 µM (active)
CCOc1ccc(NC(=O)c2ccc3c(c2)N(C)C2CCCN2C3=O)cc1 (stereo unspecified) | 0 | 
COc1cc(NC(=O)c2nnn(Cc3ccc(F)cc3)c2N)cc(OC)c1 | -13.8 | 
CCN(CC)CCC(c1ccc(OC)cc1)c1c(O)cc(OC)cc1OC (stereo unspecified) |  | 6.68 µM (active)
Cc1ccncc1C(=O)NCC(=O)N1CCCCCNC(=O)CC1c1ccccc1 (stereo unspecified) | 1.1 | 
Cn1cnnc1-c1nn(C)c2c1CN(C(=O)c1cc3ccccc3[nH]1)CC2 | -20.5 | 
CN(C1CCc2nn(CC3CC3)c(=O)n2CC1)S(=O)(=O)c1cccs1 (stereo unspecified) | 9.65 | 
Cc1ccc(NC(=O)c2c(C)oc3ccc(O)c(CN(C)Cc4ccccc4)c23)c(C)c1 |  | 5.96 µM (active)
CCCCCNc1nc2sc3c(c2c(=O)n1-c1cccc(Cl)c1)CCN(C)C3 |  | 7.5 µM (active)
CCOC(=O)c1nnn(-c2nonc2-n2cccc2)c1CN1CCC(C(=O)OCC)CC1 |  | 4.73 µM (active)
Cn1cnc(C(=O)NCC(=O)N2CCCCCNC(=O)CC2c2ccccc2)c1 (stereo unspecified) | 4.59 | 
O=C(Nc1ncccc1O)c1ccc(NS(=O)(=O)c2ccc3[nH]c(=O)[nH]c3c2)cc1 |  | 0.422 µM (active)
Cc1cccc(N2CCN(C(=O)CCc3nnc4n(CC(C)C)c(=O)c5ccccc5n34)CC2)c1C |  | 3.35 µM (active)
COCCc1nn2c(=O)cc(COC(=O)C(c3ccccc3)c3ccccc3)nc2s1 |  | 2.66 µM (active)
O=C(Nc1ccc2c(N3CCCCC3)ncnc2c1)c1ccc(F)c(F)c1 |  | 4.73 µM (active)
CCNc1nc(OC)nc(Oc2ccc(=O)n(-c3ccccc3)n2)n1 |  | 5.96 µM (active)
O=C(O)Cc1sc(Nc2ccccc2Cl)nc1-c1ccccc1 | 12 | 

SMILES | activity change, negative = inhibition [%] | Potency
O=C(CCc1nc2ccccc2s1)N1CCC(c2nc(C3CCOCC3)no2)CC1 | -6.71 | 
COCCn1c(=O)n([C@H]2CCCN(C(=O)CC3CCCCC3)C2)c2ncccc21 | 8.85 | 
CCOc1ccccc1NC(=O)Cn1c(-c2ccc(Cl)cc2)noc1=O |  | 5.96 µM (active)
Cc1ccc(/C=N/NC(=O)c2cc3ccccc3cc2O)o1 |  | 5.31 µM (active)
COC(=O)c1ccc2c(=O)n(CCCCCC(=O)NCCc3ccccc3)c(=O)[nH]c2c1 | 3.51 | 
CCOC(=O)c1c(C)n(-c2ccc(F)cc2)c2ccc(O)cc12 |  | 6.68 µM (active)
COc1ccccc1S(=O)(=O)Cc1ccc(C(=O)NCc2cccs2)o1 | 5.1 | 
COc1ccc(C(=O)N2CCC(n3cc(-c4nc(-c5ccccc5)no4)nn3)C2)cc1 (stereo unspecified) | -1.74 | 
COc1ccc(N2C(N)=NC(N)=NC2(C)C)cc1 | 10.9 | 
CCOC(=O)c1c(C)oc2nc(C)nc(Nc3ccc(C)c(Cl)c3)c12 | 0.853 | 
CCC(C)c1ccc(O)c(NC(=O)c2cncc(Br)c2)c1 (stereo unspecified) |  | 2.99 µM (active)
CCn1cc(CN2CCCC(c3nc(C(C)C)no3)CCNC(=O)CC2)cn1 (stereo unspecified) | 15.1 | 
Cc1nn2c(c1-c1ccccc1C(C)C)N(CCC(C)C)CCC2 |  | 2.17 µM (active)
COC[C@@H]1CN(Cc2cn[nH]c2-c2ccccc2)C[C@H]1c1nc(C)no1 | -4.59 | 
CC(C)Cc1cc(C(=O)Nc2cc(Br)ccc2O)no1 |  | 4.73 µM (active)
CCn1ccc2sc(C)c(C(=O)N3CCN(c4ccc(F)cc4)CC3)c2c1=O | -25.7 | 
CCCN(CCC)CCCNC(=S)Nc1ccc2nc(N3CCCC3)cc(C)c2c1 | -17.7 | 
O=c1[nH]c(N2CCOCC2)nc2c1CCN(Cc1cccc(C(F)(F)F)c1)CC2 | -22.4 | 
O=C(CSc1nc(-c2ccccc2)no1)N1CCN(c2ccc(F)cc2)CC1 |  | 4.22 µM (active)
Cc1cccc(Cn2nnc3c2C(=O)c2ccccc2C3=O)c1 | -9.79 | 
CCCN(CCC)CC(O)Cn1cc(/C=C/C(=O)c2ccc(C)cc2)c2ccccc21 (stereo unspecified) |  | 4.73 µM (active)
Cc1cnc(CC2CCCN(S(=O)(=O)c3ccccc3)C2)n1CC1CC1 (stereo unspecified) |  | 6.68 µM (active)
N#Cc1cccc(-c2cn3c(n2)N(C(=O)CC2CCCC2)CCC3)c1 | -24.1 | 

SMILES | activity change, negative = inhibition [%] | Potency
Cc1nc(-c2c3n(c(=O)n(Cc4ccc(OC(F)(F)F)cc4)c2=O)CCCC3)no1 | -13.9 | 
COc1ccc([C@@H]2CN(C(=O)CCc3c(C)noc3C)C[C@H]2N(C)C)cc1 | 4.96 | 
CCc1c(C)c2ccc3c(c2oc1=O)CN(Cc1ccccc1)CO3 |  | 2.11 µM (active)
Cc1ccc(C(=O)N2[C@@H]3CC[C@H]2CC(NC(=O)c2ccncc2)C3)cc1F (stereo partly specified) | 0 | 
COCCCNC(=O)C(NC(=O)c1ccc(OC)cc1)C1CCN(C(=O)c2cccc(OC)c2)CC1 (stereo unspecified) | 0.813 | 
CCOC(=O)c1c(CN(C)C)n(-c2ccc(C)cc2)c2cc(Br)c(O)cc12 |  | 4.22 µM (active)
Cc1cc(C)c2nc(N3CCC(C(=O)N4CCCC4)CC3)sc2c1 | 15.7 | 
Cc1cc(N2CCN(C3CCCC3)CC2)n2c(nc3ccccc32)c1C#N |  | 1.06 µM (active)
CN(C)Cc1cc(C[C@@H]2C[C@H](NCc3ccccc3O)C2(C)C)no1 |  | 17.2 µM (active)
Cc1cc(C(F)(F)F)nn1CC(=O)NCCc1ncc(C)n1CC1CC1 |  | 10.6 µM (active)
Cc1nnc([C@@H]2CC(F)(F)CN2C(=O)c2ccoc2C)o1 | 33.4 | 
CN(CC1CCOCC1)C(=O)c1cccc(Cl)c1 | 17.8 | 
COc1ccc(C(=O)Nc2nc3c(s2)C[C@@H]2[C@](C)(CO)[C@H](O)CC[C@@]2(C)[C@@H]3CC(=O)NCc2ccco2)cc1 |  | 2.66 µM (active)
CN(C)c1ccc(CN2CCC3(C2)C(=NC2CCCC2)NC(=O)N3c2cccnc2)cc1 (stereo unspecified) | -33.1 | 
CCc1nnc(NC(=O)c2cc(Cl)ccn2)s1 | 197 | 
COc1cccc(NC(=O)CCSc2nc(-c3ccco3)cc(C(F)(F)F)n2)c1 | 0 | 
COc1cc2c(cc1CNc1ncncn1)CCC2 | 39.6 | 
COCc1nc(-c2ccc(OC3CN(S(=O)(=O)c4ccccc4C)C3)cc2)no1 | -1.15 | 
CNC(=O)[C@H]1C[C@H](Oc2ccccc2)CN1Cc1c[nH]c2ccc(OC)cc12 | -11.3 | 
Cc1ccccc1C(=O)NNc1ccc(-c2csnn2)cc1 | 37.5 | 
CCCNc1ccc(-c2nc(-c3ccncc3)no2)cc1[N+](=O)[O-] | 8.71 | 
CC(=O)Nc1ccc(CN2CCc3nc(C(C)C)nc(-c4ccc(Cl)cc4)c3CC2)cc1 |  | 2.66 µM (active)
COc1ccc(NC2=C(c3ccc(OC)cc3)C(=O)c3ccccc32)cc1 |  | 5.96 µM (active)

SMILES | activity change, negative = inhibition [%] | Potency
O=C(NCc1nc2ccccc2[nH]1)C1=C[C@@H](c2ccccc2)C[C@@H](OCCCCO)O1 | 20.8 | 
COc1cnc(-c2ccccn2)nc1Oc1ccc(C(C)(C)C)cc1 | 66.3 | 
C/C(=N\Nc1nc(-c2ccccc2O)nc2ccccc12)c1ccccc1 |  | 0.75 µM (active)
C#CCN(C)C(=O)C[C@@H]1c2nc(NC(=O)c3ccc(OC)cc3)sc2C[C@@H]2[C@](C)(CO)[C@H](O)CC[C@]21C |  | 2.66 µM (active)
Cc1noc(C)c1-c1cc2cc(CN(C)C)oc2c(Nc2cccnc2)n1 |  | 12.2 µM (active)
O=C(Nc1ccc(F)cc1)N1CCOc2ccc(CN3CCc4ccccc4C3)cc2C1 |  | 8.41 µM (active)
CC(C)c1nc2c(c(-c3ccc(O)cc3)n1)CCN(Cc1ccc(C(F)(F)F)cc1)CC2 |  | 5.31 µM (active)
C/C=C/c1cc(CN2CCN(c3ccccc3)CC2)c(O)c(OC)c1 |  | 5.96 µM (active)
Cc1ccc(C)c(CN2C(=O)c3ccccc3S(=O)(=O)c3ccc(C(=O)N4CCCCCC4)cc32)c1 | -26.1 | 
CN(C)S(=O)(=O)c1ccc(N2CCCC2)c(C(=O)NC(c2ccccc2)c2ccccc2)c1 | -16.7 | 
COc1ccc([C@@]2(C(C)C)ON(c3ccccc3C(F)(F)F)C2=O)cc1 |  | 4.22 µM (active)
COc1cc(SC)ccc1C(=O)Nc1nc2ccccc2[nH]1 | -19.7 | 
CC(=O)N1CCc2cc(Br)cc(S(=O)(=O)N3CCCCCC3)c21 |  | 5.31 µM (active)
COc1ccc(CN2CC(Oc3ccccc3C(=O)NCc3ccccc3)C2)c(OC)c1 |  | 10.6 µM (active)
c1ccc(CCc2nc3nccc(-c4ccc5c(c4)OCCCO5)n3n2)cc1 | -24.7 | 
CCc1nnc([C@@H]2CC(F)(F)CN2Cc2cccn2C)o1 | -14.9 | 
CCOc1ccccc1C(=O)N1CCN(C2CCN(C)C2=O)CC1 (stereo unspecified) | 31.5 | 
COc1ccc(-n2nc(C(=O)NCC(=O)N3CCN(c4ccccc4OC)CC3)c3ccccc3c2=O)c(OC)c1 |  | 2.11 µM (active)
Cc1cccc(NC(=O)Cn2cnc(S(=O)(=O)N3CCCC3)c2)c1C | -9.65 | 
Cc1ccc(CNC(=O)N2CCCCCNC(=O)CC2c2ccccc2)cc1 (stereo unspecified) | 0 | 
Cc1cc(Nc2ccc(C(C)C)cc2)n2ncnc2n1 |  | 4.22 µM (active)
COc1cccc(C(=O)N2CCC3(CC2)CCN(CCc2ccccc2)c2ccccc2O3)c1 | -0.287 | 
